Growth data for 40 compounds are collected here from PubChem BioAssay (NCI).

Compounds without any hit were thinned out: in the full panel of roughly 83,000, 20% have a hit.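 Plates (96-well) were seeded with cells, treated with compound at one concentration, and incubated for 48 hours before percent growth was determined.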 A number with no mark means an inactive call. Activity calls are given as the source filed them.

The subject of the assay is PC-3 prostate. As to the kind of experiment: NCI-60 one-dose screen, 48 h (100 = growth as untreated, 0 = no growth, -100 = all killed). The settings on record: 10 µM. The procedure: Growth inhibition of the PC-3 human tumor cell line is measured as a screen for anti-cancer activity. Cells are grown in 96 well plates and exposed to the test compound for 48 hours. Compounds are tested at a single concentration, which is 10^-5 M for most compounds. The reported endpoint is percent growth (GI% or GIPRCNT), where numbers from 0 - 100% represent growth inhibition, and numbers from -100% - 0 represent cell death. For example, a value of 40 represents 60% growth inhibition. A value of 0 means no net growth occurred over the course of the experiment. A value of -40 indicates 40% of cells at the beginning of the experiment died by the end of the experiment. A value of -100 means all cells are dead at the end of the experiment.
NCI-60 Human Tumor Cell Lines Screen was performed using the standard one-dose NCI protocol, which is described in more detail at https://dtp.cancer.gov/discovery_development/nci-60/default.htm.
Compounds with GIPRCNT values below 10 were considered active. Activity score was based on GIPRCNT using the following formula: […]
Score is 0 for GIPRCNT values of 100 or above, 50 for GIPRCNT values of 0, and 100 for GIPRCNT values of -100.
For the compound `Nc1ccc(CC(=O)O)c(N)c1`, the growth was 101%. Under `Cc1cccc(CO)c1` stands 104%; under `O=C(O)/C=C/c1ccc2c(c1)CCC2`, 103%; under `OCc1ccc(-c2ccc(-c3ccc(CO)s3)o2)s1`, 73.1%. As for `Nc1nc(N)c(N=Nc2ccc(C(=O)O)cc2)c(N)n1`, the figure is 101%. Under `COc1ccccc1NC(=O)c1cc2cc(Br)ccc2cc1O` stands -35.3% (active); under `CCCCNC1(C#N)CCN(Cc2ccccc2)CC1`, 96.1%. For the compound `COc1cc(CN)ccc1O`, the growth was 100%. As for `O=[N+]([O-])c1ccc(/C=C/C=C/c2ccccc2)c(Cl)c1`, the figure is 94.1%; as for `CCCCC1(CC)COC(CCC)OC1` (stereo not given), 82%. Under `CCS(=O)(=O)c1cc(=O)[nH]c(=O)[nH]1` stands 124%. Regarding `CC1(C(=O)O)NC(C(=O)O)Cc2c1[nH]c1ccccc21` (stereo not given), the growth is 87.4%. As for `O=C(/C=C\c1ccc(O)cc1)c1ccccc1`, the figure is 90.6%; as for `CSc1[nH]c(=O)ncc1F`, 96.5%. As for `Cn1cnc2nc(Cl)nc(Cl)c21`, the figure is 25.1%; as for `Nc1ccccc1C(=O)Nc1ccc(Cl)cc1Cl`, 78.8%.

As for `O=C(O)c1ccc(S(=O)(=O)O)cc1`, the growth was 88.2%.

In the case of `O=C1Cc2ccccc2C(=O)O1`, the growth was 85.1%.

With `CC1Cc2ccccc2O1` (stereo not given), the growth is 106%. Under `S=c1sc2ccccc2n1CN1CCCCC1` stands 77.2%; under `OC1CCCc2ccccc21` (stereo not given), 103%; under `S=C(Nc1ccccc1)N1CCCCC1`, 96.4%.

With `Cc1cc(/C=C/c2ccc3cc(N(C)C)ccc3[n+]2C)c(C)n1-c1ccccc1`, the growth was -7.89% (active). As for `O=C(c1ccc(Cl)cc1)c1ccccc1Cl`, the figure is 93.4%.

Regarding `CC(=O)OCC1OC(OC2=C(CC=C(C)C)C(=O)c3ccccc3C2=O)C(OC(C)=O)C(OC(C)=O)C1OC(C)=O` (stereo not given), the growth is -6.07% (active). In the case of `CCCC(=O)Nc1ccc2c(c1)CN1C(=O)c3ccccc3C1=N2`, the growth is 98.6%. Under `O=C(CCNNC(=O)c1ccncc1)NCc1ccccc1` stands 87.4%; under `O=C1C=CC2=C3c4cc(O)c(O)cc4CC3(O)COC2=C1O` (stereo not given), 93.7%. As for `CC(C)CCCC(=O)O`, the figure is 94.8%; as for `Cc1ccc(CCCC(=O)O)c(C)c1`, 97.1%; as for `COc1cc(CCN=Cc2ccccc2O)c([N+](=O)[O-])cc1OC`, 98.9%.

For `COc1ccc(/C=C/c2cccc[n+]2C)cc1`, the growth is 87%. Take `O=[N+]([O-])c1ccc(Sc2ccncn2)c([N+](=O)[O-])c1`: the growth was 71.9%. As for `CCS(=O)(=O)CCCl`, the figure is 99.5%; as for `CC(C)C1CCCCC1O` (stereo not given), 98.3%; as for `C=CC[N+](C)(C)C`, 97.6%.

For the compound `CC1(C)/C(=C\CO)C2CCC1C2` (stereo not given), the growth is 95%. Under `CCOC(=O)CNN` stands 99.3%; under `CCC(C#N)(CC)c1ccccc1`, 102%; under `Cc1nc2c(ccc3ccccc32)s1`, 99.7%.
